Assay results as given in PubChem BioAssay AID1159580 (chemical genetic matrix, 2015).
Among all 5,500 compounds or so, about 2,000 (36%) were called active. Another 18% or so got no clear call; they are omitted. Cut-off read from the data, not from the text of the source: active = normalized growth mostly below about 0.91 (no sharp cut-off); inconclusive = no clear call, values can overlap the other calls; inactive = mostly above about 0.92. The list shows a part of the results.

Experiment: chemical genetic growth profiling, strain panel (AID 1159580);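 note: tested at 20 µM; growth read once vehicle control cultures reached saturation at 30 °C; 1 = growth at the plate median or of vehicle wells; lower values mean less growth of the strain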
Conditions: S. cerevisiae deletion strains, growth OD

Measured: normalized growth

CCCN(CCc1ccccc1)C1CCc2c(O)cccc2C1 (centres undefined)
inactive: locus YAL013W, strain DEP1, active compounds read low 0.992 | locus YAL040C, strain CLN3, active compounds read low 1.02 | locus YCL061C, strain MRC1 (second series), active compounds read low 1 | locus YDR363W, strain ESC2, active compounds read low 1.02 | locus YER002W, strain NOP16, active compounds read low 1 | locus YGR229C, strain SMI1, active compounds read low 0.988 | locus YJR075W, strain HOC1, active compounds read low 1 | locus YMR263W, strain SAP30, active compounds read low 1 | locus YMR307W, strain GAS1, active compounds read low 0.997 | locus YNL153C, strain GIM3, active compounds read low 0.957 | locus YNL175C, strain NOP13, active compounds read low 1 | locus YNL224C, strain SQS1, active compounds read low 1.01 | locus YOR083W, strain WHI5 (second series), active compounds read low 1.02 | locus YPL055C, strain LGE1, active compounds read low 0.973
